Screening results (PubChem BioAssay)
Shown are actives, neighbours in structure and some others; about 10% of the full set was active somewhere.
12-hLO inh: blocks human 12-lipoxygenase activity; Potency, µM (doses to about 57.1 µM), for inactives: at the highest dose activity change, negative = inhibition, most hits filed as inhibitors; hit rate 0.12% among 150,000; purified 12-hLO, xylenol orange hydroperoxide absorbance; active = well fitted inhibition curve with a large enough effect; inconclusive = small, poorly fitted or top-dose-only effect; also: potency is read from the fitted curve at half-maximal effect; nearly all actives have a fitted effect of over 55% in size
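Hydroperoxide formation by human 12-lipoxygenase from 40 uM arachidonic acid was followed colorimetrically via ferric-xylenol orange complex, using the 573/405 nm absorbance ratio. Enzyme concentration was 150 nM, with 30 min reaction at room temperature.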
HPGD block: inhibitors of human 15-hydroxyprostaglandin dehydrogenase (HPGD). purified HPGD, NADH fluorescence kinetic, PGE2 substrate. Potency, µM, for the others: at the highest dose activity change, negative = inhibition, most hits filed as inhibitors. hit rate 4.3% among 150,000; also: potency is read from the fitted curve at half-maximal effect
Target sequence (P15428 whole entry, looked up): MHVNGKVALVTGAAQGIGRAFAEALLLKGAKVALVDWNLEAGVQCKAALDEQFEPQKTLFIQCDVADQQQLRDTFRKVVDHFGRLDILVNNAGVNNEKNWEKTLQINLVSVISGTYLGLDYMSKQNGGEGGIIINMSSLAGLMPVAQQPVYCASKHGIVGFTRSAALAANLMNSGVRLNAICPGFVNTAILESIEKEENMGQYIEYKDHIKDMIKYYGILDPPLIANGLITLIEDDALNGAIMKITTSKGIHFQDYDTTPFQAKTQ
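NADH formation kinetics: reaction with 30 uM PGE2 and 1 mM NAD+ (final), 20 nM enzyme, Tris-HCl pH 8 with Tween 20, after 15 min compound preincubation at room temperature. Fluorescence change, last versus first of five reads.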
ALDH1A1 block: inhibitors of human aldehyde dehydrogenase 1A1 | P00352 | Purified ALDH1A1, NADH fluorescence, propionaldehyde substrate | Potency, µM (titrated, usually from 75.3 µM), for the others: top-dose activity, negative = inhibition, actives largely listed as inhibitors | hit rate 7.3% among 220,000 | AID 1030;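 also: potency is read from the fitted curve at half-maximal effect; plate controls were no enzyme wells and a reference inhibitor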
PNC assembly inh: inhibitors of perinucleolar compartment assembly; AID 2417; PC3M PTB-GFP, PNC prevalence imaging, 16 h; stronger effect = lower value; hit rate 3.1% among 140,000; activity change (PNC), negative = inhibition, % at 10 µM;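 active = readout at or below -70, meaning at least 70% loss of cells showing the perinucleolar compartment, a nuclear body marking cancer cells; inconclusive = readout between -30 and a set limit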;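 also: plate controls were DMSO wells for no effect and camptothecin positive control wells for full effect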
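Compounds are pinned in duplicate onto adhered PC3M cells stably expressing GFP-tagged PTB and incubated 16 h at 37 C. Cells are then fixed, nuclei stained with Hoechst, and PNC-positive cells counted.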
LMNA splice mod: changes lamin A minigene splicing in HeLa cells; HeLa LMNA splicing GFP/RFP minigene ratio, 48 h; Potency, µM (series often up to 46.1 µM), without a hit: at the top dose ratio change, negative = inhibition, hits mostly inhibitors; hit rate 0.01% among 200,000; active = well fitted inhibition curve with a large enough effect in the signal ratio, with a control signal flat, not every such curve was filed as active; inconclusive = small, poorly fitted or top-dose-only effect, or effect the other way, or a change in a side signal; the % refers to the signal ratio; also: potency is read from the fitted curve at half-maximal effect
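S3 HeLa cells stably expressing lamin A-EGFP splicing minigene plus DsRed2, 600 cells/well, 48 h compound exposure at 37C. Laser-scanning cytometry; analysed as GFP (500-530 nm)/RFP (575-640 nm) total intensity ratio; 0.5% DMSO vehicle.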
Numbers without * were called inactive; u = inconclusive; x = not tested or not shown; [ ] = another dose, or the depositor's remark. Unless noted, calls follow the shape of the dose curve; as a rule, active = well fitted inhibition curve with a large enough effect (not every such curve was filed as active); inconclusive = small, poorly fitted or top-dose-only effect, or another doubt; inactive = no such curve, though single readings can be large or run the other way. Unless noted, % is scaled to controls: 0 for no effect and ±100 for the full control effect.

SMILES	12-hLO inh	HPGD block	ALDH1A1 block	PNC assembly inh	LMNA splice mod
C/C=C/c1ccc(OCCCNC2CCCC2)c(OC)c1	-7%	-6%	28µM*	u	-7%
Cc1ccc(-c2nn(CC(=O)NCc3ccco3)c(=O)c3ccccc23)cc1	0%	-16%	9%	-111*	-6%
CCN(CC)c1nn2c(=O)c(C(=O)NCc3cccc(OC)c3OC)cnc2s1	x	x	x	x	13%[46 µM]
COC(CNC(=O)c1ccc(N2CCc3ccccc32)c([N+](=O)[O-])c1)OC	-4%	-26%	u	13	u
O=C(CSc1ccsc1[N+](=O)[O-])NCc1ccccc1	x	x	3.2µM*	x	x
CC(C)NC(=O)CN1CCN(C(=O)CCl)CC1	x	x	3.2µM*	x	x
CCCC(=O)NCC(c1ccc2c(c1)OCO2)N1CCN(c2ccccc2)CC1 (configuration not stated)	x	x	x	x	1%[46 µM]
COC(=O)C1CC(=O)N(c2ccc(C)cc2)C1 (configuration not stated)	x	x	5%	x	25%[46 µM]
CCC(C)c1ccccc1NC(=O)COC(=O)c1ccc(N2CCCC2)c([N+](=O)[O-])c1 (configuration not stated)	-4%	-27%	13µM*	16	2%
Oc1ccc(Cl)cc1CNc1ccc(Br)cn1	-20%	14µM*	5%	u	0%
O=C(NCC1CCCO1)c1cccc(N2CCCC2=O)c1 (configuration not stated)	6%	-19%	4%	-2	1%
O=C(N/N=C/c1c[nH]c2ccccc12)c1cc(-c2ccc3ccccc3c2)n[nH]1	-4%	u	16%	-113*	u
COc1cc2c(cc1OC)-c1c(OC)c(OC)cc3ccnc(c13)C2=O	1%	8.9µM*	-4%	-3	u
O=C(O)CCCC(=O)Nc1ccc(OCc2nc3ccccc3s2)cc1	x	x	1.8µM*	x	x
CC(=O)c1sc(N/N=C\c2cccc(Br)c2)nc1C	-17%	28µM*	25µM*	-85*	-2%
N#CCc1ccc(C(=O)c2ccccc2F)s1	-20%	20µM*	-81%	5	-3%
CCn1c(CNc2nc(-c3ccccc3)cs2)nnc1SCC(=O)NCc1ccco1	-7%	u	28µM*	12	5%
Cc1cc(C)cc(-n2ccnc2SCC(=O)Nc2ccc3c(c2)OCO3)c1	x	x	x	x	-2%[46 µM]
CC(=O)c1sc(N2CCOCC2)nc1-c1ccccc1	x	x	-9%	x	-1%[46 µM]
C=C1c2ccccc2O[C@H](C(=O)OCC)[C@@H]1CCC(C)C (tested in a mixture with another compound)	-12%[0.00818 µM]	-11%	32µM*	x	x
COc1ccccc1NC(=S)Nc1cccc2cnccc12	0%	-17%	25µM*	18	u
Cc1ccc(S(=O)(=O)c2cnc(SCC(=O)Nc3ccc4c(c3)OCCO4)[nH]c2=O)cc1Cl	x	x	x	x	2%[46 µM]
O=C(Nc1ccc(SC(F)F)cc1)c1cc(-c2ccc3c(c2)OCCO3)on1	x	x	x	x	-3%[46 µM]
COC(=O)[C@@]1(Cc2ccc(OC)cc2)[C@H]2c3cc(C(=O)N4CCCC4)n(Cc4cc(F)cc5c4OCOC5)c3C[C@H]2CN1C(=O)c1ccccc1	-6%	-6%	-2%	x	x
CCN(CC)CC(=O)Nc1ccc2c(c1)Nc1ccccc1CC2	-7%	-17%	20µM*	u	u
SMILES	12-hLO inh	HPGD block	ALDH1A1 block	PNC assembly inh	LMNA splice mod
Cc1ccc(C(=O)Nc2cccc(-c3cnc4ccccc4n3)c2)cc1	-3%	-6%	12%	50	6%
CCCc1c(C(=O)Nc2ccc(N3CCOCC3)cc2)cnn1-c1ccccc1	x	x	3.2µM*	x	x
S=C(NC1CCCCC1)NN(c1ccccc1)c1ccccc1	-30%	0%	-5%	41	u
CC(C)n1c(SCCCc2ccccc2)nc2c1c(=O)[nH]c(=O)n2C	-4%	20µM*	u	-25	u
CCN(CC)c1ccc(C=C2C(=O)OC3(CCCC3)OC2=O)cc1	-1%	u	0.71µM*	u	3%
CC(C(=O)N1CCN(c2ccc([N+](=O)[O-])cc2)CC1)N1C(=O)C2CC=CCC2C1=O (configuration not stated)	x	x	-98%	x	x
CCC1CSC(Nc2ccc(C(=O)/C=C/c3ccc(OC)c(OC)c3)cc2)=N1 (configuration not stated)	-6%	18µM*	u	52	u
Cc1cc(C)nc(NS(=O)(=O)c2ccc(N=Cc3c(C)[nH]n(-c4ccccc4)c3=O)cc2)n1	-3%	-19%	-7%	5	-10%
CCCCS(=O)(=O)N1CCc2nc(-c3ccccc3)c3c(c2C1)CO[C@@H](C)C3	1%[11.4 µM]	-12%	19%[13.5 µM]	x	1%[9.22 µM]
CCOC(=O)c1c(C)n(C)c2ccc(OC)c([N+](=O)[O-])c12	x	x	16%	x	2%[46 µM]
Cc1cc(C(=O)Nc2ccc(N3CCCC3)c(Cl)c2)ccc1[N+](=O)[O-]	-1%	-11%	20µM*	5	-22%
COC(=O)CN(c1c(C)cccc1C)S(C)(=O)=O	4%	-3%	-4%	-86*	-2%
COc1ccc(OC)c(NC(=O)c2cc3cc(C)ccc3n2C)c1	x	x	x	x	16%[46 µM]
O=C(CNCC1CCCO1)Nc1ccccc1-n1cccc1 (configuration not stated)	-3%	-3%	u	u	-6%
N#CSCC(=O)c1cccc2ccccc12	0%	u	1.6µM*	93	-9%
CCN(CC)S(=O)(=O)c1ccc2nc(CCl)[nH]c2c1	x	x	20µM*	x	x
CC(NC(=O)c1ccc(F)cc1)c1ccc(F)cc1 (configuration not stated)	-1%	-15%	6%	24	7%
O=C(NCc1ccc2c(c1)OCO2)c1cccc(Cl)c1	-11%	3.5µM*	-5%	-28	2%
Cc1cn(-c2ccc(Br)cc2)[nH]c1=O	3%	25µM*	4%	u	-8%
Cc1[nH][nH]c(=O)c1C(c1ccc(-c2ccccc2C(=O)O)o1)c1c(C)[nH][nH]c1=O	x	x	5µM*	x	x
O=C(/C=C/c1cn(CC(O)CN2CCCCCC2)c2ccccc12)c1cccs1 (configuration not stated)	-2%	-6%	-13%	u	u
CC1CCCN(c2ccc(C(=O)Nc3nnc(C4CC4)s3)cc2[N+](=O)[O-])C1 (configuration not stated)	0%	-2%	2.8µM*	u	3%
Cc1nc(-c2ccccc2)sc1C(=O)NN	x	x	4.5µM*	x	u
COc1ccc(Cl)cc1C(=O)NC(C)C	x	x	6%	x	2%[46 µM]
